PubChem BioAssay (NCI)
Compounds without any hit were thinned out: in the full panel of roughly 79,000, 15% have a hit. Rule as the data show it: active = growth inhibition above about 70%; inactive = the rest.

Legend:
[1] = NCI Yeast Anticancer Drug Screen. Data for the rad52 strain (AID 147);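 also: 0% = growth of vehicle-treated control cultures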; conditions: S. cerevisiae rad52 mutant growth inhibition, active compounds read high
Procedure, shortened: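 DNA repair-defective yeast; compound exposure; growth scored against vehicle controls.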

[2] = NCI Yeast Anticancer Drug Screen. Data for the wt1 strain (AID 149);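 also: 0% = growth of vehicle-treated wt1 cultures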; conditions: S. cerevisiae wt1 strain (SPY 50644) growth inhibition, active compounds read high
Procedure, shortened: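 wt1 strain grown with compound or vehicle; inhibition taken from the growth difference.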

[3] = NCI Yeast Anticancer Drug Screen. Data for the rad50EPP+ strain (AID 151);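 also: 0% = growth of vehicle-treated control cultures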; conditions: S. cerevisiae rad50 mutant strain, active compounds read high
Procedure, shortened: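 rad50EPP+ yeast treated with test compounds. Readout: growth vs vehicle control.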

[4] = NCI Yeast Anticancer Drug Screen. Data for the mgt1 strain (AID 153); conditions: S. cerevisiae mgt1 mutant growth inhibition, active compounds read high
Procedure, shortened: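 Growth inhibition relative to vehicle controls was scored for the mgt1 yeast strain after compound exposure.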

[5] = NCI Yeast Anticancer Drug Screen. Data for the rad50 strain (AID 155);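 also: 0% = growth of vehicle-only cultures of the same strain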; conditions: S. cerevisiae rad50 strain growth inhibition, active compounds read high
Procedure, shortened: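 DNA repair mutant yeast, compound exposure, growth read-out; inhibition is taken relative to vehicle.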

[6] = NCI Yeast Anticancer Drug Screen. Data for the mec2-1 strain (AID 157); conditions: S. cerevisiae mec2-1 strain, active compounds read high
Procedure, shortened: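 Growth inhibition is read against vehicle-treated controls after compound exposure of the mec2-1 yeast strain, which is defective in DNA damage repair or cell cycle control.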

[7] = NCI Yeast Anticancer Drug Screen. Data for the rad14 strain (AID 159);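 also: 0% = growth of vehicle-treated control cultures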; conditions: S. cerevisiae rad14 strain growth inhibition, active compounds read high
Procedure, shortened: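 DNA repair-defective yeast, compound-exposed; % growth inhibition derived by comparison with vehicle-treated controls.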

[8] = NCI Yeast Anticancer Drug Screen. Data for the sgs1 mgt1 strain (AID 161);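 also: 0% = growth of cultures given vehicle only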; conditions: S. cerevisiae sgs1 mgt1 strain, active compounds read high
Procedure, shortened: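 This yeast growth screen uses a strain with defined DNA-repair lesions; compound-treated growth is compared with vehicle-treated growth.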

[9] = NCI Yeast Anticancer Drug Screen. Data for the CLN2oe strain (AID 163);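 also: 0% = growth of vehicle-only control cultures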; conditions: S. cerevisiae CLN2oe strain, active compounds read high
Procedure, shortened: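 Compound-treated yeast; growth vs vehicle ctrl = % inhibition. Genetically altered strain (cell-cycle control).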

[10] = NCI Yeast Anticancer Drug Screen. Data for the cln2 rad14 strain (AID 165);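 also: 0% = growth equal to vehicle treated cultures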; conditions: S. cerevisiae cln2 rad14 strain, active compounds read high
Procedure, shortened: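 Growth inhibition, relative to vehicle-treated controls, is the read-out. The test organism is a yeast strain with defined genetic alterations, cln2 rad14.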

[11] = NCI Yeast Anticancer Drug Screen. Data for the bub3 strain (AID 167); conditions: S. cerevisiae bub3 mutant strain, active compounds read high
Procedure, shortened: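 In this screen, a yeast mutant lacking normal mitotic checkpoint function is challenged with compound. Relative growth versus vehicle gives the inhibition value.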

[12] = NCI Yeast Anticancer Drug Screen. Data for the wt2 strain (AID 169);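 also: 0% = growth of vehicle-treated yeast cultures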; conditions: S. cerevisiae wt2 strain growth inhibition, active compounds read high
Procedure, shortened: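 Compound exposure of yeast; growth compared with vehicle controls; inhibition reported.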

[13] = NCI Yeast Anticancer Drug Screen. Data for the sgs1 strain (AID 173);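 also: 0% = growth of vehicle-only control cultures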; conditions: S. cerevisiae sgs1 mutant, active compounds read high
Procedure, shortened: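 Compounds applied to genetically altered yeast; growth compared with vehicle-treated cultures to give % inhibition.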

[14] = NCI Yeast Anticancer Drug Screen. Data for the mlh1 rad18 strain (AID 175); conditions: S. cerevisiae mlh1 rad18 strain growth inhibition, active compounds read high
Procedure, shortened: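 Cells of a genetically altered yeast strain, deficient in DNA damage repair, were treated with compound. Their growth was then compared with that of vehicle-treated cultures to give inhibition.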

[15] = NCI Yeast Anticancer Drug Screen. Data for the rad18 strain (AID 177); conditions: S. cerevisiae rad18 mutant growth inhibition, active compounds read high
Procedure, shortened: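 Compounds are applied to a repair-deficient yeast strain, and growth is compared with that of vehicle-treated cultures to give percent inhibition.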

[16] = at 5.0 µM (retest, dose inferred, filed as 0.5)
[17] = at 50.0 µM (retest, dose inferred, filed as 5.0)

Measured: growth inhibition

CCCCCCOC(=O)NCCOC(=O)Nc1ccccc1
inactive: [1]; at 1.2 µM 1% | [1]; at 3.7 µM 3% | [1]; at 11.0 µM 7% | [1]; at 33.0 µM 7% | [1]; at 100.0 µM 6% | [2]; at 1.2 µM 1% | [2]; at 3.7 µM 1% | [2]; at 11.0 µM 2% | [2]; at 33.0 µM 2% | [2]; at 100.0 µM 1% | [3]; at 1.2 µM 3% | [3]; at 3.7 µM 6% | [3]; at 11.0 µM 11% | [3]; at 33.0 µM 17% | [3]; at 100.0 µM 15% | [4]; at 1.2 µM -1% | [4]; at 3.7 µM 1% | [4]; at 11.0 µM 3% | [4]; at 33.0 µM 22% | [4]; at 100.0 µM 4% | [5]; at 1.2 µM 4% | [5]; at 3.7 µM 5% | [5]; [16] 0% | [5]; at 11.0 µM 7% | [5]; at 33.0 µM 8% | [5]; [17] 5% | [5]; at 50.0 µM 19.7% | [5]; at 100.0 µM 7% | [6]; at 1.2 µM 0% | [6]; at 3.7 µM 3% | [6]; [16] -5% | [6]; at 11.0 µM 3% | [6]; at 33.0 µM 5% | [6]; [17] 1% | [6]; at 50.0 µM 6.15% | [6]; at 100.0 µM 8% | [7]; at 1.2 µM 6% | [7]; at 3.7 µM 7% | [7]; at 11.0 µM 12% | [7]; at 33.0 µM 17% | [7]; at 100.0 µM 16% | [8]; [16] 12% | [8]; [17] 10% | [8]; at 50.0 µM 20.2% | [9]; at 1.2 µM 1% | [9]; at 3.7 µM 4% | [9]; at 11.0 µM 1% | [9]; at 33.0 µM 3% | [9]; at 100.0 µM -2% | [10]; [16] 5% | [10]; [17] 19% | [10]; at 50.0 µM 6.5% | [11]; at 1.2 µM 3% | [11]; at 3.7 µM 2% | [11]; [16] 9% | [11]; at 11.0 µM 5% | [11]; at 33.0 µM 1% | [11]; [17] -2% | [11]; at 50.0 µM 11.1% | [11]; at 100.0 µM 0% | [12]; at 1.2 µM 1% | [12]; at 3.7 µM -1% | [12]; at 11.0 µM -1% | [12]; at 33.0 µM 0% | [12]; at 100.0 µM -2% | [13]; at 1.2 µM 2% | [13]; at 3.7 µM 2% | [13]; at 11.0 µM 3% | [13]; at 33.0 µM 9% | [13]; at 100.0 µM 9% | [14]; [16] 19% | [14]; [17] 53% | [14]; at 50.0 µM 17.7% | [15]; at 1.2 µM 2% | [15]; at 3.7 µM 2% | [15]; at 11.0 µM 13% | [15]; at 33.0 µM 4% | [15]; at 100.0 µM 6%
